From PubChem BioAssay
Cruzain inh Det – blocks cruzain activity in presence of Triton detergent | P25779 | purified cruzain, Z-FR-AMC fluorescence, 0.01% Triton | Potency, µM, inactives show max response, negative = inhibition, usual class: inhibitors | hit rate 0.43% among 200,000 | AID 1478;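 also: plate controls were neutral wells for no effect and buffer without enzyme for full effect; nearly all actives have a fitted effect of over 40% in size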
Target sequence (P25779 123-467 limits assumed): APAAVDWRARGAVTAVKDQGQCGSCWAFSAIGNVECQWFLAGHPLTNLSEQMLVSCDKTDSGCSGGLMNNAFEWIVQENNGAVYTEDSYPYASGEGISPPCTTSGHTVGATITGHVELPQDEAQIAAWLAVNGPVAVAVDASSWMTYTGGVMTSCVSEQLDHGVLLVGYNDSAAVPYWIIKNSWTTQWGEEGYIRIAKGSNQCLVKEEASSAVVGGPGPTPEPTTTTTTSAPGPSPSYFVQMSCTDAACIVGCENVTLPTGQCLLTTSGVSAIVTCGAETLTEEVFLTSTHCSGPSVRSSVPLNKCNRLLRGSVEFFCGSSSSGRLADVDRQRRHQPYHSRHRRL
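Sodium acetate buffer (100 mM, pH 5.5) containing 5 mM DTT and 0.01% Triton X-100 hosted 1.5 nM cruzain and test compound for 15 min at room temperature. Cleavage of 2 uM Z-FR-AMC was then tracked by fluorescence.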
Cruzain noTriton – blocks cruzain activity in detergent-free assay; P25779; purified cruzain, Z-FR-AMC fluorescence, no detergent; Potency, µM, inactives show max response, negative = inhibition, most hits filed as inhibitors; hit rate 2.3% among 200,000;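 also: plate controls were enzyme without inhibitor for no effect and buffer without enzyme for full effect; nearly all actives have a fitted effect of over 40% in size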
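Detergent-free condition (0.00005% Triton X-100) in acetate buffer pH 5.5 with DTT. 1.5 nM enzyme and compound were pre-mixed 15 min, then 2 uM Z-FR-AMC substrate added; reaction progress from fluorescence change between first and third reads (60 s).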
* = called active by the depositor. The list is not random: actives were taken first. Their share in the collection is about 2.4%. Calls follow the shape of the dose curve; as a rule, active = well fitted curve in the direction sought with a large enough effect; inconclusive = small, poorly fitted or top-dose-only effect, or another doubt; inactive = no such curve, though single readings can be large; an effect the other way counts as inactive or inconclusive. Potency is read from the fitted curve at half-maximal effect.

Results for Cc1cc(NS(=O)(=O)c2ccc(NC(=O)Cc3cccs3)cc2)no1 ?
Cruzain inh Det: -0.3%; Cruzain noTriton: 2.1%

What do the screens show for `Cc1cccc(CN(CC(=O)N/N=C/c2ccco2)S(=O)(=O)c2ccc(Cl)cc2)c1`?
Cruzain inh Det: -2.6%; Cruzain noTriton: 16.9%

How did Cc1ccc(C(=O)c2oc3ccccc3c2NC(=O)c2cc(-c3ccccc3O)n[nH]2)cc1 do in these assays?
Cruzain inh Det: -0.3%; Cruzain noTriton: inconclusive

Results for O=C(Cn1cnc2c(cnn2-c2ccc(F)cc2)c1=O)NCC1CCCO1 (stereo not given) ?
Cruzain inh Det: 3.9%; Cruzain noTriton: -3.9%

How did CC(=O)Nc1ccc(S(=O)(=O)Nc2ccc(-c3cn4c(C)csc4n3)cc2)cc1 do in these assays?
Cruzain inh Det: -4.0%; Cruzain noTriton: inconclusive

Results for CC(=O)Nc1ccc(NC(=O)C(C)OC(=O)CNC(=O)c2sc3ccccc3c2Cl)cc1 (stereo not given) ?
Cruzain inh Det: 11.2µM*; Cruzain noTriton: 10µM*

What do the screens show for `Cc1cccc2sc(NC(=O)C3CCN(S(=O)(=O)c4cc([N+](=O)[O-])ccc4Cl)CC3)nc12`?
Cruzain inh Det: -3.9%; Cruzain noTriton: 20µM*

What do the screens show for `O=C1NC(=O)C(=Cc2cn(CCOc3ccc4c(c3)OCO4)c3ccccc23)C(=O)N1`?
Cruzain inh Det: 0.3%; Cruzain noTriton: inconclusive

What do the screens show for `CCOC(=O)c1sc(N(Cc2ccccc2)C(=O)COC(=O)c2ccc(O)cc2)nc1C`?
Cruzain inh Det: -4.5%; Cruzain noTriton: 15.8µM*

How did CCOC(=O)c1c(NC(=O)c2cc(C(C)C)on2)sc(C)c1C do in these assays?
Cruzain inh Det: -2.3%; Cruzain noTriton: -11.4%

How did CCNc1ncc2nc(CCc3ccccc3)c(=O)n(Cc3cccc(OC)c3)c2n1 do in these assays?
Cruzain inh Det: -2.3%; Cruzain noTriton: -2.8%

How did COc1ccc(N2CC(NC(=O)c3ccc(S(=O)(=O)N4CCCC4)cc3)CC2=O)cc1 (stereo not given) do in these assays?
Cruzain inh Det: 1.6%; Cruzain noTriton: 9.9%

What do the screens show for `Cc1ccc(C)c(CN2C(=O)c3ccccc3S(=O)(=O)c3ccc(C(=O)Nc4cc(F)ccc4F)cc32)c1`?
Cruzain inh Det: -2.4%; Cruzain noTriton: 15.8µM*

How did CCOC(=O)c1c(C)[nH]c(C)c1S(=O)(=O)N1CCC(C(=O)Nc2ccc(OCC)cc2)CC1 do in these assays?
Cruzain inh Det: -1.0%; Cruzain noTriton: inconclusive

Results for O=C(/C=C/c1ccc(Cl)cc1)NC(=S)Nc1ccc(N2CCOCC2)c(Cl)c1 ?
Cruzain inh Det: -5.3%; Cruzain noTriton: inconclusive

Results for COc1ccc(NS(=O)(=O)c2cc(NC(=O)/C=C/c3cccs3)ccc2N2CCOCC2)cc1 ?
Cruzain inh Det: -6.4%; Cruzain noTriton: inconclusive

What do the screens show for `O=C(N/N=C\c1ccc(CNS(=O)(=O)c2ccccc2)o1)C(=O)Nc1ccc(F)cc1`?
Cruzain inh Det: 1.3%; Cruzain noTriton: inconclusive

How did CCCCOc1cccc(C2c3c(oc4ccccc4c3=O)C(=O)N2c2ccccn2)c1 (stereo not given) do in these assays?
Cruzain inh Det: 0.2%; Cruzain noTriton: 18.3%

Results for Cc1cccc(NC(=O)c2sc3nc(-c4ccccc4)cn3c2C)c1C ?
Cruzain inh Det: 0.2%; Cruzain noTriton: -7.6%

What do the screens show for `O=C(Nc1cccc(Cl)c1)Nc1nc(-c2ccc(Cl)cc2)cs1`?
Cruzain inh Det: 1.4%; Cruzain noTriton: 10µM*

Results for O=C(NCc1ccco1)c1cc(-c2cccs2)nc2ccccc12 ?
Cruzain inh Det: -15.4%; Cruzain noTriton: -12.8%

Results for O=C(N=Nc1c(O)[nH]c2ccc(Br)cc12)c1cc(-c2cccc3ccccc23)n[nH]1 ?
Cruzain inh Det: -2.9%; Cruzain noTriton: 10µM*

What do the screens show for `CCc1ccc(NC(=O)c2ccc3c(c2)N(Cc2ccc(C)cc2)CCS3)cc1`?
Cruzain inh Det: -5.5%; Cruzain noTriton: 15.8µM*

Results for Cc1n[nH]c(=S)n1/N=C/c1ccccc1OCc1ccc(Cl)cc1Cl ?
Cruzain inh Det: -1.3%; Cruzain noTriton: 15.8µM*

What do the screens show for `COc1ccccc1-c1csc(NC(=O)c2cc(-c3cccs3)nc3ccccc23)n1`?
Cruzain inh Det: -3.0%; Cruzain noTriton: 3.98µM*

Results for COc1cc2c(cc1NC(=O)/C=C/c1ccccc1)oc1ccccc12 ?
Cruzain inh Det: 0.5%; Cruzain noTriton: inconclusive

How did COc1ccc(OC)c(Nc2nc(-c3sc(NC(=O)CC(C)C)nc3C)cs2)c1 do in these assays?
Cruzain inh Det: -1.2%; Cruzain noTriton: -28.9%

How did COc1ccc(CNCc2ccc(C(=O)O)s2)cc1 do in these assays?
Cruzain inh Det: -0.8%; Cruzain noTriton: -5.3%

What do the screens show for `Cc1ccc(N(CC(=O)N2CCN(c3cc(Cl)ccc3C)CC2)S(=O)(=O)c2c(C)noc2C)cc1`?
Cruzain inh Det: -4.9%; Cruzain noTriton: -26.5%

Results for COc1cc(/C=N/NC(N)=S)ccc1OC(=O)c1ccc(C)cc1 ?
Cruzain inh Det: 4.47µM*; Cruzain noTriton: 2.51µM*

Results for CCOC(=O)C1CCN(CCC(=O)Nc2ccc(Br)c(C)c2)CC1 ?
Cruzain inh Det: 0.5%; Cruzain noTriton: -11.5%

How did CCc1ccccc1NC(=O)CCC(=O)N1CC(C)Oc2ccc(C)cc21 (stereo not given) do in these assays?
Cruzain inh Det: -2.6%; Cruzain noTriton: 3.1%

How did CCC(=O)N1CCc2cc(Br)cc(S(=O)(=O)CCC(=O)NCc3ccc(Cl)cc3)c21 do in these assays?
Cruzain inh Det: -2.2%; Cruzain noTriton: inconclusive

Results for Cc1nc(N2CCOCC2)c2c(C(=O)Nc3cccc(C(F)(F)F)c3)c(C)oc2n1 ?
Cruzain inh Det: -1.6%; Cruzain noTriton: -9.2%

What do the screens show for `Cn1c(=O)cnc2cnc(Nc3ccccc3)nc21`?
Cruzain inh Det: -5.8%; Cruzain noTriton: 25.1µM*

Results for COCCNC(=O)C(OC(=O)c1cccs1)c1ccccc1 (stereo not given) ?
Cruzain inh Det: 7.7%; Cruzain noTriton: 12.1%

Results for CC(C)Oc1ccccc1/C=N/NC(=O)c1ccc(F)cc1 ?
Cruzain inh Det: -9.1%; Cruzain noTriton: -5.1%

What do the screens show for `COc1ccc(CCNC(=O)c2nc(SCc3ccc(F)cc3)ncc2Cl)cc1OC`?
Cruzain inh Det: -2.0%; Cruzain noTriton: inconclusive

What do the screens show for `COc1ccccc1N1CCN(c2cc(=O)n(-c3ccc(Br)cc3)c(=O)[nH]2)CC1`?
Cruzain inh Det: 1.8%; Cruzain noTriton: inconclusive

What do the screens show for `CN(C)CCCN(C(=O)c1ccc2c(c1)OCCO2)c1nc2ccccc2s1`?
Cruzain inh Det: -3.7%; Cruzain noTriton: -13.6%

Results for O=C1/C(=C\c2ccccn2)SC(=S)N1Nc1ncc(C(F)(F)F)cc1Cl ?
Cruzain inh Det: 12.6µM*; Cruzain noTriton: 6.2%

Results for O=C(NN1CCOCC1)c1cc(-c2cccs2)nc2ccccc12 ?
Cruzain inh Det: -9.5%; Cruzain noTriton: 9.7%

What do the screens show for `CCOc1cc(Cn2c(-c3ccc(O)c(OCC)c3)nc3ccccc32)ccc1O`?
Cruzain inh Det: -1.9%; Cruzain noTriton: 1.4%

How did N/C(Cc1ccc(Cl)cc1)=N\OC(=O)c1cccc2ccccc12 do in these assays?
Cruzain inh Det: -2.5%; Cruzain noTriton: -0.4%

Results for CC1CCc2nc3ncn(Cc4ccccc4C#N)c(=O)c3cc2C1 (stereo not given) ?
Cruzain inh Det: -1.2%; Cruzain noTriton: -10.6%
